Most compounds without a hit are left out; they make up all but 9.5% or so of the library.
ALDH1A1 inh – ALDH1A1 (human) enzyme inhibition | Purified ALDH1A1, NADH fluorescence, propionaldehyde substrate | Potency, µM (titrated, usually from 75.3 µM), for inactives: at the highest dose activity, negative = inhibition, hits mostly inhibitors | 220,000 compounds, 7.3% hits | AID 1030; active means well fitted inhibition curve with a large enough effect, not every such curve was filed as active; inconclusive means small, poorly fitted or top-dose-only effect, or another doubt; inactive means no such curve, though single readings can be large or run the other way;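 further: plate controls were no enzyme wells and a reference inhibitor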
Target sequence (P00352 whole entry, looked up): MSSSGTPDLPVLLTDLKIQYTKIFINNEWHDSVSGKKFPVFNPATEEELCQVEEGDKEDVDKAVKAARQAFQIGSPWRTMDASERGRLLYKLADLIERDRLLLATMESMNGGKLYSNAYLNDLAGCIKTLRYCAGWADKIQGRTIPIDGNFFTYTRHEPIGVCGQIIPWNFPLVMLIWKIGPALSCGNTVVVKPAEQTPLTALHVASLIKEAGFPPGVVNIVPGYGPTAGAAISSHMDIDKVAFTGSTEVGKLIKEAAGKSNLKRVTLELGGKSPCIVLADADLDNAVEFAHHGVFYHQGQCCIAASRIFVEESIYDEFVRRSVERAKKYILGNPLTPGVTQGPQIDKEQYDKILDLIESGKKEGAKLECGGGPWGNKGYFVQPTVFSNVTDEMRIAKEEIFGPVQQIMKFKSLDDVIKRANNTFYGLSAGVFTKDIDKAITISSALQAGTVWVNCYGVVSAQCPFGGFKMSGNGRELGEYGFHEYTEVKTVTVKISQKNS
NPSR antagonist – blocks cAMP signaling of the human neuropeptide S receptor; Q6W5P4; CHO-NPSR cells, cAMP TR-FRET, antagonist mode; Potency, µM (highest dose often 38.3 µM), without a hit: top-dose activity change, negative = inhibition, most hits filed as inhibitors; 220,000 compounds, 1% hits; further: nearly all actives have a fitted effect of over 50% in size
HPGD inh – HPGD (human) dehydrogenase inhibition; P15428; purified HPGD, NADH fluorescence kinetic, PGE2 substrate; 150,000 compounds, 4.3% hits; Potency, µM, without a hit: at the top dose activity change, negative = inhibition, hits mostly inhibitors; active means well fitted inhibition curve with a large enough effect, not every such curve was filed as active; inconclusive means small, poorly fitted or top-dose-only effect, or another doubt; inactive means no such curve, though single readings can be large or run the other way
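NADH formation kinetics: reaction with 30 uM PGE2 and 1 mM NAD+ (final), 20 nM enzyme, Tris-HCl pH 8 with Tween 20, after 15 min compound preincubation at room temperature. Fluorescence change, last versus first of five reads.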
Tau fibril ThT – blocks human tau fibril formation measured by thioflavin T. Potency, µM (series often up to 57.4 µM), inactives show at the top dose activity, negative = inhibition, usual class: inhibitors. 270,000 compounds, 2.1% hits. recombinant tau K18 P301L, heparin-induced fibrillization, ThT fluorescence. P10636; further: nearly all actives have a fitted effect of over 55% in size
Target sequence (P10636 561-689 P618L limits assumed): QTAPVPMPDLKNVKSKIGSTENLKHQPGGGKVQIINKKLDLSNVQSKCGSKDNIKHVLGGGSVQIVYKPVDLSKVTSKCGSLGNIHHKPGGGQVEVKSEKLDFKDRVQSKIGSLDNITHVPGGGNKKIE
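ThT emission at 510 nm, taken 1 hr after adding 30 uM dye, quantifies aggregates formed when 20 uM heparin acts on human tau K18 P301L for 6 hr at 37 C.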
Tau FP inhib – tau fibrillization inhibition (FP) | P10636 | K18 P301L tau heparin fibrillization, Alexa594 FP, 6 h | Potency, µM (doses to about 57.7 µM), for inactives: at the highest dose activity, negative = inhibition, hits mostly inhibitors | 280,000 compounds, 0.39% hits; further: nearly all actives have a fitted effect of over 55% in size
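FP of Alexa 594-tau after heparin (20 uM) induction. Substrate: human K18 P301L, 15 uM unlabeled, 0.24 uM labeled. Buffer 100 mM sodium acetate pH 7. 6 hr, 37 C.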
Tau fluor counter – counter-screen for tau fibril formation inhibitors; tau K18 P301L Alexa594 fluorescence, heparin fibrillization; Potency, µM (doses to about 57.7 µM), inactives show at the highest dose activity change, negative = decrease; 280,000 compounds, 0.93% hits; further: nearly all actives have a fitted effect of over 55% in size
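Human tau K18 P301L (15 uM unlabeled, 0.24 uM Alexa 594-labeled) in 100 mM sodium acetate pH 7 with 20 uM heparin, 6 hr at 37 C. ThT 30 uM added, 1 hr ambient; Alexa 594 FP and total fluorescence read at 555/632 nm.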
* hit, by the source's call; ? = inconclusive; · = not tested or not shown; [ ] = dose if it differs, or a comment. Unless noted, the call rests on the fitted dose curve; in most records, active means well fitted curve in the direction sought with a large enough effect; inconclusive means small, poorly fitted or top-dose-only effect, or another doubt; inactive means no such curve, though single readings can be large; an effect the other way counts as inactive or inconclusive. Unless noted, on the % scale 0 is the no-effect control and ±100 the full control effect; potency means the concentration at half of the fitted maximal effect.

SMILES	ALDH1A1 inh	NPSR antagonist	HPGD inh	Tau fibril ThT	Tau FP inhib	Tau fluor counter
N#C/C(=C/c1ccc(N2CCOCC2)o1)c1nc2ccccc2[nH]1	-5.7%	?	-7.8%	7.94µM*	-5.4%	?
CC(C)[C@H](NC(=O)OC(C)(C)C)c1nnc(S(=O)(=O)Cc2c(F)cccc2Cl)o1	0.0%	12.6µM*	5.01µM*	-2.2%	?	-12.5%
Cc1ccc(S(=O)(=O)c2nc(C(C)(C)C)oc2N2CCOCC2)cc1	10µM*	3.5%[46.1 µM]	-9.7%	?	39.8µM*	-15.6%
CC[C@@H](C)[C@@H](CO[C@@H](Cc1ccccc1)C(=O)N[C@@H](CCS(C)(=O)=O)C(=O)OC(C)C)NC[C@@H](N)CS	15.8µM*	·	·	35.5µM*	?	-11.0%
CCOc1ccc(/C=C2\SC(=S)N(C(C(=O)O)c3ccccc3)C2=O)cc1OC (stereo not drawn)	·	-26.0%	·	?	0.6%	-3.2%
CC1CCCC(C)N1C(=O)CSc1nnc(-c2c[nH]c3ccccc23)o1 (stereo not drawn)	10µM*	-28.4%[46.1 µM]	-22.5%	-8.8%	-9.5%	?
CCOC(=O)Cc1csc(NC(=O)c2ccc(Br)o2)n1	-2.8%	-11.9%[46.1 µM]	-9.7%	-19.4%	1.4%	-3.9%
C=C1c2cccc(C(F)(F)F)c2O[C@H](C(=O)OCC)C1OC (mixture of isomers)	2.5%	·	-8.7%	-13.0%[81.4 µM]	2.2%[81.3 µM]	-23.1%[81.3 µM]
CCN(/N=C/C=C/c1ccccc1)c1cc(=O)n(C)c(=O)[nH]1	0.5%	-15.8%	-26.4%	-12.9%	8.6%	-1.0%
COc1ccc(C(=O)C[n+]2cn(C(F)F)c3ccccc32)c(F)c1	10µM*	-27.4%	·	?	4.3%	-0.8%
COc1cccc(C(=O)/C(C#N)=N/Nc2cccc(-c3ccnc(C)n3)c2)c1	·	59.7%[7.67 µM]	·	5.01µM*	-2.4%	?
CCC(C)NC(=O)CCCN1C(=O)CCn2nc(-c3cccn3C)cc21 (stereo not drawn)	·	·	·	-4.3%	-2.7%	2.2%
Cc1ccc2c(c1)sc1nc(-c3cc4cc(Cl)ccc4oc3=O)cn12	·	·	·	?	0.0%	0.1%
COc1ccc(CCNC(=O)CSc2nnc3ccc(-c4cccnc4)nn23)cc1	5.5%	2.0%	·	-4.0%	1.4%	3.0%
Cc1ccc(C)c(SCC(=O)OCC(=O)c2ccco2)c1	?	-4.3%[46.1 µM]	17.8µM*	-20.9%	-6.1%	-15.5%
COc1ccc(NC(=O)/C(Cl)=C(/Cl)S(=O)Cc2ccccc2)cn1 (stereo not drawn)	12.6µM*	1.26µM*	?	?	?	-12.8%
COc1ccc(C2C(=O)N(C3CCCCCC3)CC(=O)N2CCC2=CCCCC2)cc1 (stereo not drawn)	·	·	·	-13.6%	-12.7%	-10.1%
Cc1cccc(CCNC(=O)C2CCC(CNc3c(N4CCCC4)c(=O)c3=O)CC2)c1 (stereo not drawn)	?	-11.1%[46.1 µM]	12.6µM*	-5.8%	-1.7%	-6.5%
COC(=O)C1=C(C)N(Cc2ccccc2)C2=C(C(C)=O)C[C@@](O)(C(=O)OC)C(=O)N2C1c1ccccc1 (stereo partly drawn)	-5.5%[13.5 µM]	·	·	-1.0%[11.5 µM]	-9.3%[11.6 µM]	-6.8%[11.6 µM]
CCCNS(=O)(=O)c1ccc(OCC(=O)NCCC2=CCCCC2)cc1	11.2µM*	-16.5%[46.1 µM]	0.8%	11.5%	1.1%	-5.6%
CCC1CCCCN1C(=O)CSc1n[nH]c(-c2ccccc2)n1 (stereo not drawn)	·	·	·	-0.3%	-4.9%	-0.4%
CCCC(=O)Oc1c(Sc2ccc(C)cc2)c(C)nn1-c1ccccc1	·	·	·	25.1µM*	?	-28.4%
COc1ccc(-n2ncc(C(=O)N3CCN(C(=O)c4ccco4)CC3)c2C2CCN(C(=O)OC(C)(C)C)CC2)cc1	·	·	·	13.8%	-2.4%	10.9%
CC1=C(C(=O)Nc2cc(C)ccc2C)C(c2cccs2)NC(=S)N1 (stereo not drawn)	5.62µM*	-13.0%[46.1 µM]	-1.1%	-8.6%	-6.5%	-0.8%
Cc1ccccc1OCC(=O)N/N=C/c1cn(C)c2ccccc12	·	-10.3%	·	·	22.6%	-55.3%
SMILES	ALDH1A1 inh	NPSR antagonist	HPGD inh	Tau fibril ThT	Tau FP inhib	Tau fluor counter
COC(=O)c1ccc(N2C(=O)CC(Sc3n[nH]c(C)n3)C2=O)cc1 (stereo not drawn)	0.562µM*	5.7%[46.1 µM]	15.8µM*	?	-2.2%	-3.8%
C[N+]1(C)CCc2cc3c(cc2[C@@H]1[C@@H]1C(=O)Oc2c1ccc1c2OCO1)OCO3	7.0%	·	-3.8%	-9.2%	-1.8%	-9.1%
CC(=O)Nc1cc(C(C)(C)C)c(O)c(C(C)(C)C)c1	11.2µM*	-18.7%[46.1 µM]	-8.7%	-10.7%	0.0%	-7.3%
C=C1c2cccc(OC)c2O[C@H](C(=O)OCC)[C@@H]1CCC(C)C	?	·	-27.9%	-16.1%[81.4 µM]	-2.8%[81.3 µM]	-15.4%[81.3 µM]
COC(=O)C1=C(C)NC2=C(C(=O)CCC2)C1c1cccs1 (stereo not drawn)	-7.5%	-2.4%[46.1 µM]	-28.5%	2.4%	6.2%	9.8%
COc1ccc(C(=O)O)cc1S(=O)(=O)Nc1ccc(C)cc1	2.9%	7.5%	·	7.1%	8.6%	11.8%
COc1cc(NC(=O)c2ccnc(N)c2)cc(C(=O)Nc2cccc(C(F)(F)F)c2)c1	·	3.1%	·	-6.2%	28.2µM*	?
COc1cc(/C=C/C(=O)N2CCCN(C(=O)/C=C/c3cc(OC)c(OC)c(OC)c3)CC2)cc(OC)c1OC	-10.8%	11.1%	·	-2.9%	-0.3%	4.8%
C(=N\N(Cc1ccccc1)c1ccccc1)/c1ccco1	14.1µM*	-39.9%	·	-15.8%	-0.3%	?
COc1ccc(CNc2ccc3cn[nH]c3c2)c(OC)c1OC	?	-5.4%[46.1 µM]	-25.2%	28.2µM*	?	?
COc1ccc(C(=O)/C=C2/c3ccccc3CC(C)(C)N2C)cc1OC	23.8µM*	5.3%	-9.5%	-13.6%	7.9%	-2.9%
O=C(NCc1ccc2c(c1)OCO2)c1cccc(Cl)c1	-4.8%	-5.5%[46.1 µM]	3.55µM*	3.3%	3.2%	3.1%
C[C@@H](C(=O)Nc1ccc2ccccc2c1)[C@@H]1C[C@@]1(C)[C@@H](NC(=O)c1ccccc1)c1ccccc1	6.6%	-9.2%	-14.8%	-0.1%	-2.3%	-4.9%
Cc1cccn2c(CNC3CCCc4ccccc43)c(C(=O)N3CCCCC3)nc12 (stereo not drawn)	20µM*	-18.4%	·	-10.3%	1.5%	1.3%
Cc1ccc(OCC(=O)NC2CC(C)(C)NC(C)(C)C2)cc1C	0.5%	7.2%	·	1.5%	-7.8%	-1.5%
COc1cc(C2C3=C(CC(C)(C)CC3=O)OC(N)=C2[N+](=O)[O-])ccc1O (stereo not drawn)	?	0.7%[46.1 µM]	·	-14.0%	-3.8%	-5.0%
COc1ccc(NCc2nnc(SCC(=O)N3CCCc4ccccc43)n2C)cc1	3.16µM*	?	-12.9%	-2.2%	0.2%	-5.1%
C/C=C/OC(=O)NC(c1ccccc1)[C@]1(C(C)=O)CCOC1=O (stereo partly drawn)	-16.6%[13.5 µM]	·	·	-7.4%[11.5 µM]	4.8%[11.6 µM]	0.9%[11.6 µM]
Cc1nn(-c2ccccc2)c(C)c1NC(=O)c1cccs1	3.1%	-2.6%[46.1 µM]	-9.3%	-7.6%	2.6%	-9.3%
COc1ccc(NC(=O)COC(=O)C2CCC(C(C)(C)C)CC2)c([N+](=O)[O-])c1 (stereo not drawn)	?	3.2%	-11.6%	?	16.5%	?
CC(C)C1S/C(=N/N=C/c2ccco2)NC1=O (stereo not drawn)	·	-8.8%[46.1 µM]	12.6µM*	-4.2%	-6.0%	-7.3%
CCc1ccccc1N(CC)C(=O)c1c(C)oc2ncn(C)c(=O)c12	·	·	·	-2.8%	-6.0%	-6.7%

Source: PubChem BioAssay (National Center for Advancing Translational Sciences (NCATS))
